Results filed as inconclusive are left out. A call without a number means that no potency is given here. Activity calls are given as the source filed them. The call rests on the fitted dose curve; in most records, active means well fitted inhibition curve with a large enough effect; inconclusive means small, poorly fitted or top-dose-only effect; inactive means flat fitted curve, though single readings scatter.
Potency means the concentration at half of the fitted maximal effect.

In one assay the test system is PC15. The assay is described as follows: qHTS profiling for inhibitors of Plasmodium falciparum proliferation (AID 504749). Further: nearly all actives have a fitted effect of over 60% in size. The note with it: P. falciparum in erythrocytes, SYBR Green DNA, 72 h; series mostly up to 28.7 µM. The method, boiled down: (§1)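 SYBR Green fluorescence (ex 485 nm, em 535 nm) reports parasite DNA after 72 h compound exposure of infected red cells at 0.3% parasitemia, 2.5% hematocrit; signal normalized to 0.29 uM artemisinin and vehicle wells.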
On to `Cc1ccc2c(Br)cc(Br)c(O)c2n1`, for which the Potency result was “inactive”.

In the case of `COC(=O)C(c1ccccc1Cl)N1CCc2sccc2C1` (stereo not given), the Potency entry is “inactive”.

For the compound `Cc1cc2c(OCC(CNC(C)(C)C)OC(=O)c3ccccc3)cccc2[nH]1` (stereo not given), the Potency result is “inactive”.

Turning to `Cc1cccc(C)c1NC(=O)CN1CCCCCC1`, the Potency result was “inactive”.

In the case of `CC(=O)NCCCCCC(=O)O`, the Potency result was “inactive”.

Take `CCc1ccc(C(=O)C(C)CN2CCCCC2)cc1` (stereo not given): the Potency result is “inactive”.

Regarding `COc1ccc2c(c1)c1c3n2CCN(C)C3=NCC1`, the Potency result was “inactive”.

In a further assay the test system is PC26. Described as above. The note with it: P. falciparum in erythrocytes, SYBR Green DNA, 72 h; series mostly up to 28.7 µM. The method, boiled down:
as §1
On to `C[N+]1(C)CCC(=C(c2ccccc2)c2ccccc2)CC1`, for which the Potency result is “inactive”.

With `CCN(CC)CCOC(=O)C1(c2ccccc2)CCCC1`, the Potency entry is “inactive”.

Consider `CCC(CC)(CC(=O)Nc1cccc(/C=C/c2nc(C3CCC3)cs2)c1)C(=O)O`, for which the Potency result is “inactive”.

On to `CN1CCN(C2=Nc3cc(F)ccc3Cc3ccccc32)CC1`, for which the Potency result is “inactive”.

In the case of `CC(C)[N+](C)(C)CC(O)COc1cccc2ccccc12` (stereo not given), the Potency entry was “inactive”.

As to `CC(=O)O[C@H]1C[C@@H]2CC[C@@H]3[C@H](CC[C@@]4(C)[C@H]3C[C@H]([N+]3(C)CCCCC3)[C@@H]4OC(C)=O)[C@@]2(C)C[C@@H]1N1CCCCC1`, the Potency result is “inactive”.

In the case of `CCNC(=O)NCc1cccc(Cl)c1`, the Potency result is “inactive”.

Take `CCOc1ccccc1OCCN[C@H](C)Cc1ccc(OC)c(S(N)(=O)=O)c1`: the Potency entry is “inactive”.

In the case of `CC(=O)O[C@]1(C(C)=O)CC[C@H]2[C@@H]3C=C(Cl)C4=CC(=O)CC[C@]4(C)[C@H]3CC[C@@]21C`, the Potency was 13.5 µM (active).

For `CCOC(=O)Nc1ccc2c(c1)N(C(=O)CCN1CCOCC1)c1ccccc1S2`, the Potency entry is “inactive”.

On to `CC[N+](C)(CC)CCOC(=O)C(O)(c1ccccc1)C1CCCCC1` (stereo not given), for which the Potency result is “inactive”.

In the case of `CCC(C(=O)OCCOCCN(CC)CC)c1ccccc1` (stereo not given), the Potency result is “inactive”.

`NC(=O)C1(N2CCCCC2)CCN(CCCC(=O)c2ccc(F)cc2)CC1`: the Potency entry is “inactive”.

Take `CCCCCCCCCCCCOCCOCCOCCOCCOCCOCCOCCOCCOCCO`: the Potency result was “inactive”.

With `Cc1cc2c(OCC(CNC(C)(C)C)OC(=O)c3ccccc3)cccc2[nH]1` (stereo not given), the Potency result is “inactive”.

`Cc1cccc(C)c1NC(=O)CN1CCCCCC1`: the Potency entry is “inactive”.

With `CCc1ccc(C(=O)C(C)CN2CCCCC2)cc1` (stereo not given), the Potency entry is “inactive”.

For the compound `CN(C)CCOC(c1ccc(Cl)cc1)c1ccccn1` (stereo not given), the Potency entry is “inactive”.

As to `COc1ccc2c(c1)c1c3n2CCN(C)C3=NCC1`, the Potency entry is “inactive”.

The next assay has as its system PC49. Described as above. Conditions: P. falciparum in erythrocytes, SYBR Green DNA, 72 h; series mostly up to 28.7 µM. The method in brief:
as §1
For the compound `COc1cc(O)c(C(=O)c2ccccc2)cc1S(=O)(=O)O`, the Potency entry is “inactive”.

As for `C[N+]1(C)CCC(=C(c2ccccc2)c2ccccc2)CC1`, the Potency entry was “inactive”.

For the compound `CCC(CC)(CC(=O)Nc1cccc(/C=C/c2nc(C3CCC3)cs2)c1)C(=O)O`, the Potency result is “inactive”.

With `CN1CCN(C2=Nc3cc(F)ccc3Cc3ccccc32)CC1`, the Potency result was “inactive”.

For `COc1ccc(C(=O)c2ccccc2)c(O)c1`, the Potency result was “inactive”.

`COc1ccc(C(=O)c2ccccc2O)c(O)c1`: the Potency entry was “inactive”.

Regarding `NCc1ccccc1Sc1ccccc1CO`, the Potency result is “inactive”.

For `C#C[C@]1(OC(C)=O)CC[C@H]2[C@@H]3CCC4=C/C(=N/O)CC[C@@H]4[C@H]3CC[C@@]21CC`, the Potency result is “inactive”.

Consider `COc1cc([C@H]2Oc3cc([C@H]4Oc5cc(O)cc(O)c5C(=O)[C@@H]4O)ccc3O[C@@H]2CO)ccc1O`, for which the Potency result is “inactive”.

As for `O=[N+]([O-])c1cccc(S(=O)(=O)NCCNS(=O)(=O)c2cccc([N+](=O)[O-])c2)c1`, the Potency result was “inactive”.

For the compound `Cc1ncc(CO)c(C=O)c1O`, the Potency entry was “inactive”.

Take `CC(C)[N+](C)(C)CC(O)COc1cccc2ccccc12` (stereo not given): the Potency entry is “inactive”.

As to `CC(=O)O[C@H]1C[C@@H]2CC[C@@H]3[C@H](CC[C@@]4(C)[C@H]3C[C@H]([N+]3(C)CCCCC3)[C@@H]4OC(C)=O)[C@@]2(C)C[C@@H]1N1CCCCC1`, the Potency result was “inactive”.

For `O=C(O)CCc1nc2ccccc2[nH]1`, the Potency is 0.01 µM (active).

Turning to `CCNC(=O)NCc1cccc(Cl)c1`, the Potency result was “inactive”.

Consider `CCOc1ccccc1OCCN[C@H](C)Cc1ccc(OC)c(S(N)(=O)=O)c1`, for which the Potency entry was “inactive”.

As to `Oc1ccc(Cl)cc1Cc1cc(Cl)ccc1O`, the Potency entry was “inactive”.

Turning to `CC(=O)O[C@]1(C(C)=O)CC[C@H]2[C@@H]3C=C(Cl)C4=CC(=O)CC[C@]4(C)[C@H]3CC[C@@]21C`, the Potency entry is “inactive”.

In the case of `CCOC(=O)Nc1ccc2c(c1)N(C(=O)CCN1CCOCC1)c1ccccc1S2`, the Potency result is “inactive”.

For the compound `CC[N+](C)(CC)CCOC(=O)C(O)(c1ccccc1)C1CCCCC1` (stereo not given), the Potency entry was “inactive”.

`CC(C)=CCOc1ccc(/C=C/C(=O)c2ccc(OCC=C(C)C)cc2OCC(=O)O)cc1`: the Potency result was “inactive”.

`O=C(CN1CCN(Cc2ccc3c(c2)OCO3)CC1)N1c2ccccc2Sc2ccccc21`: the Potency result was “inactive”.

Turning to `CCC(C(=O)OCCOCCN(CC)CC)c1ccccc1` (stereo not given), the Potency result was “inactive”.

For the compound `NC(=O)C1(N2CCCCC2)CCN(CCCC(=O)c2ccc(F)cc2)CC1`, the Potency entry is “inactive”.

In the case of `CN1CCN(C2=Nc3ccccc3Sc3ccc(Cl)cc32)CC1`, the Potency entry is “inactive”.

As to `O=S(c1cc(Cl)cc(Cl)c1O)c1cc(Cl)cc(Cl)c1O`, the Potency was 0.398 µM (active).

As for `CCCCCCCCCCCCOCCOCCOCCOCCOCCOCCOCCOCCOCCO`, the Potency entry was “inactive”.

As for `COC(=O)C(c1ccccc1Cl)N1CCc2sccc2C1` (stereo not given), the Potency entry is “inactive”.

Take `Cc1cc2c(OCC(CNC(C)(C)C)OC(=O)c3ccccc3)cccc2[nH]1` (stereo not given): the Potency entry was “inactive”.

Regarding `Cc1cccc(C)c1NC(=O)CN1CCCCCC1`, the Potency result was “inactive”.

With `CC(=O)NCCCCCC(=O)O`, the Potency entry is “inactive”.

`CCc1ccc(C(=O)C(C)CN2CCCCC2)cc1` (stereo not given): the Potency entry is “inactive”.

In the case of `COc1ccc2c(c1)c1c3n2CCN(C)C3=NCC1`, the Potency result was “inactive”.

For `CO[C@]12C[C@@H](COC(=O)c3cncc(Br)c3)CN(C)[C@@H]1Cc1cn(C)c3cccc2c13`, the Potency entry was “inactive”.

Source of the values: PubChem BioAssay (NCATS).
